Molecules are shown by their SMILES. This is part of a sample that, as a whole, favours compounds with a hit. Of some 79,000 tested, about 15% had one in any assay. Values without a mark were called inactive. The source made the active and inactive calls. Cut-off read from the data, not from the text of the source: active = growth inhibition above about 70%; inactive = the rest.

Here are results for 9 molecules from PubChem BioAssay (NCI).

A short description of assay [1]: NCI Yeast Anticancer Drug Screen. Data for the rad50 strain (AID 155).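 Note: 0% = growth of vehicle-only cultures of the same strain.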 Particulars: S. cerevisiae rad50 strain growth inhibition, hits give high values. A digest of the protocol:
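Yeast carrying a defined DNA repair defect were exposed to test compounds, and growth was compared with vehicle-treated controls to give percent inhibition.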

Assay [2] in a line: NCI Yeast Anticancer Drug Screen. Data for the mec2-1 strain (AID 157). Particulars: S. cerevisiae mec2-1 strain, hits give high values. A digest of the protocol: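 Each compound was tested on mec2-1 yeast, a strain altered in DNA damage repair or cell cycle control. Growth inhibition is reported relative to vehicle.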
Assay [3] can be described thus: NCI Yeast Anticancer Drug Screen. Data for the sgs1 mgt1 strain (AID 161).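 Note: 0% = growth of cultures given vehicle only.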 Particulars: S. cerevisiae sgs1 mgt1 strain, hits give high values. A digest of the protocol:
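Inhibition of yeast growth, normalised to vehicle-treated controls, is reported for a strain bearing genetic alterations in DNA damage repair.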

A short description of assay [4]: NCI Yeast Anticancer Drug Screen. Data for the cln2 rad14 strain (AID 165).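 Note: 0% = growth equal to vehicle treated cultures.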 To be noted: S. cerevisiae cln2 rad14 strain, hits give high values. Summed up: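 Test compounds were added to cln2 rad14 yeast cultures; inhibition of growth was then determined by comparison with vehicle treatment.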
Assay [5] can be described thus: NCI Yeast Anticancer Drug Screen. Data for the bub3 strain (AID 167). To be noted: S. cerevisiae bub3 mutant strain, hits give high values. Summed up:
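Compounds were applied to a genetically altered yeast strain carrying a cell-cycle control defect. Growth inhibition was scored against vehicle-treated controls.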

Assay [6] is described as follows: NCI Yeast Anticancer Drug Screen. Data for the mlh1 rad18 strain (AID 175). To be noted: S. cerevisiae mlh1 rad18 strain growth inhibition, hits give high values. Summed up: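 Inhibition values reflect reduced growth of mutant yeast versus vehicle-treated controls following compound exposure; the mutations affect DNA damage repair.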
The mark [7] stands for this setting: at 5.0 µM (retest, dose inferred, filed as 0.5).
[8] abbreviates: at 50.0 µM (retest, dose inferred, filed as 5.0).

With `COc1cc(C(c2cc3c(cc2O)OCO3)N2CCN(C(c3cc(OC)c(OC)c(OC)c3)c3cc4c(cc3O)OCO4)CC2)cc(OC)c1OC` (configuration not stated), the growth inhibition was -2% in assay [1] (setting [7]); 69% in assay [1] (setting [8]); 23.6% in assay [1] (at 50.0 µM); -1% in assay [2] (setting [7]); 74% (active) in assay [2] (setting [8]); 32.9% in assay [2] (at 50.0 µM). The growth inhibition is -5% in assay [3] (setting [7]); 88% (active) in assay [3] (setting [8]); 28.6% in assay [3] (at 50.0 µM); -6% in assay [4] (setting [7]); 93% (active) in assay [4] (setting [8]); -35% in assay [4] (at 50.0 µM). Moreover, the growth inhibition in assay [5] (setting [7]) is -2%; in assay [5] (setting [8]) it was 91% (active); in assay [5] (at 50.0 µM), 6.55%; in assay [6] (setting [7]), 2%; in assay [6] (setting [8]) it was 86% (active); in assay [6] (at 50.0 µM) it was 64.1%.

On to `CCCCOC(=O)c1ccc(O)c(OC)c1`, for which the growth inhibition in assay [1] (setting [7]) was 3%; in assay [1] (setting [8]), -13%; in assay [1] (at 50.0 µM) it was -19.8%; in assay [2] (setting [7]), -10%; in assay [2] (setting [8]) it was 4%; in assay [2] (at 50.0 µM), -3.2%. For the same molecule, the growth inhibition in assay [3] (setting [7]) is 0%; in assay [3] (setting [8]), 6%; in assay [3] (at 50.0 µM), 5.25%; in assay [4] (setting [7]), -5%; in assay [4] (setting [8]), 2%; in assay [4] (at 50.0 µM), -43.9%. The growth inhibition in assay [5] (setting [7]) was 85% (active); in assay [5] (setting [8]), 96% (active); in assay [5] (at 50.0 µM), 95.7% (active); in assay [6] (setting [7]), 0%; in assay [6] (setting [8]) it was 3%; in assay [6] (at 50.0 µM), -11.2%.

For the molecule `CC(=O)OCc1cc2ccccc2nc1C(Br)(Br)Br`, the growth inhibition in assay [1] (setting [7]) is -11%; in assay [1] (setting [8]), 95% (active); in assay [1] (at 50.0 µM) it was 96% (active); in assay [2] (setting [7]), -6%; in assay [2] (setting [8]), 95% (active); in assay [2] (at 50.0 µM), 95.8% (active). In addition, the growth inhibition in assay [3] (setting [7]) is 39%; in assay [3] (setting [8]) it was 99% (active); in assay [3] (at 50.0 µM), 97.5% (active); in assay [4] (setting [7]), -4%; in assay [4] (setting [8]), 96% (active); in assay [4] (at 50.0 µM), 96.7% (active). Besides, the growth inhibition is 62% in assay [5] (setting [7]); 99% (active) in assay [5] (setting [8]); 95.2% (active) in assay [5] (at 50.0 µM); 39% in assay [6] (setting [7]); 96% (active) in assay [6] (setting [8]); 96.7% (active) in assay [6] (at 50.0 µM).

On to `Cc1occc1C(=S)Nc1ccc(Cl)c(/C=N/OC(C)C)c1`, for which the growth inhibition in assay [1] (setting [7]) is 12%; in assay [1] (setting [8]), 83% (active); in assay [1] (at 50.0 µM), 77.5% (active); in assay [2] (setting [7]) it was 13%; in assay [2] (setting [8]), 77% (active); in assay [2] (at 50.0 µM), 59.2%. Also, the growth inhibition in assay [3] (setting [7]) was 13%; in assay [3] (setting [8]), 80% (active); in assay [3] (at 50.0 µM), 71.3% (active); in assay [4] (setting [7]), 24%; in assay [4] (setting [8]) it was 81% (active); in assay [4] (at 50.0 µM) it was 75.6% (active). Also, the growth inhibition in assay [5] (setting [7]) was 22%; in assay [5] (setting [8]) it was 86% (active); in assay [5] (at 50.0 µM) it was 73.5% (active); in assay [6] (setting [7]) it was 17%; in assay [6] (setting [8]), 91% (active); in assay [6] (at 50.0 µM) it was 77.8% (active).

Consider `Oc1ccc(N=Nc2ccc(Cl)cc2)cc1O`, for which the growth inhibition in assay [1] (setting [7]) was -30%; in assay [1] (setting [8]), 98% (active); in assay [1] (at 50.0 µM) it was 98.4% (active); in assay [2] (setting [7]) it was -8%; in assay [2] (setting [8]), 98% (active); in assay [2] (at 50.0 µM), 98.3% (active). The growth inhibition in assay [3] (setting [7]) was 8%; in assay [3] (setting [8]) it was 98% (active); in assay [3] (at 50.0 µM), 98.5% (active); in assay [4] (setting [7]), -7%; in assay [4] (setting [8]), 97% (active); in assay [4] (at 50.0 µM) it was 97.7% (active). Further, the growth inhibition in assay [5] (setting [7]) is -35%; in assay [5] (setting [8]), 98% (active); in assay [5] (at 50.0 µM), 97.8% (active); in assay [6] (setting [7]), -7%; in assay [6] (setting [8]) it was 98% (active); in assay [6] (at 50.0 µM), 98.2% (active).

As to `CNC1=C2NC(=O)/C(C)=C\C=C\C(C)C(O)C(C)C(O)C(C)C(OC(C)=O)C(C)C(OC)/C=C/OC3(C)Oc4c(C)c(O)c(c(c4C3=O)C1=O)C2=O` (configuration not stated), the growth inhibition is -6% in assay [1] (setting [7]); 56% in assay [1] (setting [8]); 52.3% in assay [1] (at 50.0 µM); -2% in assay [2] (setting [7]); 61% in assay [2] (setting [8]); 52.8% in assay [2] (at 50.0 µM). Further, the growth inhibition is 1% in assay [3] (setting [7]); 55% in assay [3] (setting [8]); 45.7% in assay [3] (at 50.0 µM); -4% in assay [4] (setting [7]); 59% in assay [4] (setting [8]); 49% in assay [4] (at 50.0 µM). The growth inhibition is -2% in assay [5] (setting [7]); 58% in assay [5] (setting [8]); 52% in assay [5] (at 50.0 µM); -4% in assay [6] (setting [7]); 64% in assay [6] (setting [8]); 56.5% in assay [6] (at 50.0 µM).

As to `Cc1nc(Nc2ccc(Cl)cc2)sc1C(=O)NNc1ccc([N+](=O)[O-])cc1[N+](=O)[O-]`, the growth inhibition in assay [1] (setting [7]) was 24%; in assay [1] (setting [8]) it was 24%; in assay [1] (at 50.0 µM), 88.8% (active); in assay [2] (setting [7]), 9%; in assay [2] (setting [8]), 9%; in assay [2] (at 50.0 µM) it was 90.2% (active). Moreover, the growth inhibition is -6% in assay [3] (setting [7]); -6% in assay [3] (setting [8]); 90.5% (active) in assay [3] (at 50.0 µM); 9% in assay [4] (setting [7]); 9% in assay [4] (setting [8]); 89.4% (active) in assay [4] (at 50.0 µM). The growth inhibition in assay [5] (setting [7]) was 10%; in assay [5] (setting [8]), 10%; in assay [5] (at 50.0 µM) it was 92.8% (active); in assay [6] (setting [7]) it was 16%; in assay [6] (setting [8]), 16%; in assay [6] (at 50.0 µM) it was 89.8% (active).

Regarding `c1ccc([B-](c2ccccc2)(c2ccccc2)c2ccccc2)cc1`, the growth inhibition was -3% in assay [1] (setting [7]); -6% in assay [1] (setting [8]); 98.2% (active) in assay [1] (at 50.0 µM); -4% in assay [2] (setting [7]); -1% in assay [2] (setting [8]); 95% (active) in assay [2] (at 50.0 µM). Besides, the growth inhibition was 0% in assay [3] (setting [7]); -3% in assay [3] (setting [8]); 98.2% (active) in assay [3] (at 50.0 µM); 4% in assay [4] (setting [7]); -16% in assay [4] (setting [8]); 98.4% (active) in assay [4] (at 50.0 µM). For the same molecule, the growth inhibition in assay [5] (setting [7]) is 5%; in assay [5] (setting [8]), 2%; in assay [5] (at 50.0 µM), 93.3% (active); in assay [6] (setting [7]), 1%; in assay [6] (setting [8]) it was -2%; in assay [6] (at 50.0 µM), 98.5% (active).

Turning to `O=C(CCn1[nH]c(=O)c(Cl)c(Cl)c1=O)NNc1ccc([N+](=O)[O-])cc1[N+](=O)[O-]`, the growth inhibition in assay [1] (setting [7]) was 4%; in assay [1] (setting [8]), 36%; in assay [1] (at 50.0 µM), 35.8%; in assay [2] (setting [7]) it was -7%; in assay [2] (setting [8]), 2%; in assay [2] (at 50.0 µM), -4.7%. Moreover, the growth inhibition in assay [3] (setting [7]) was 1%; in assay [3] (setting [8]), 18%; in assay [3] (at 50.0 µM), -12.9%; in assay [4] (setting [7]), -2%; in assay [4] (setting [8]) it was 1%; in assay [4] (at 50.0 µM) it was -2.45%. Also, the growth inhibition is 1% in assay [5] (setting [7]); 19% in assay [5] (setting [8]); 26.2% in assay [5] (at 50.0 µM); 2% in assay [6] (setting [7]); 17% in assay [6] (setting [8]); 88.2% (active) in assay [6] (at 50.0 µM).
